# Peg3 promoter: reduces Peg3 promoter-driven luciferase expression in HeLa; 360,000 compounds, 1.7% hits; inhibition, % at 20 µM; HeLa PEG-Prom luciferase reporter, luminescence, overnight;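 active = inhibition of at least 50% at 20 µM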
# TWEAK-Fn14 inh: blocks TWEAK-Fn14 interaction in a reporter cell assay; TWEAK-stimulated Fn14 reporter cells, luciferase luminescence, 8 h; inhibition, % at 10 µM; 360,000 compounds, 2% hits; AID 1159606; in the data active = inhibition above about 50%
# CF NFkB inh: inhibitors of cystic fibrosis induced NF-kB; 360,000 compounds, 0.86% hits; KKLEB NF-kB-GFP reporter, PAF-induced, GFP fluorescence overnight; inhibition, % at 5 µM;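 active = at least 50% inhibition at 5 µM, scaled per plate between neutral and stimulator controls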;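 note: PAF is a Pseudomonas aeruginosa culture filtrate used as stimulus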
# KKLEB cytotox: CF airway cell cytotoxicity counter-screen. 360,000 compounds, 0.36% hits. AID 602141. activity change (cytotoxicity), % at 5 µM. KKLEB CF airway cells viability, ATPlite luminescence, overnight; active compounds read low; cells stimulated with P. aeruginosa culture filtrate;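 active = corrected activity change at or below -50% at 5 µM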
# TROY NFkB inh: blocks TROY-dependent signaling in reporter cells. AID 1347056. inhibition, % at 10 µM. 360,000 compounds, 0.98% hits. Q293 LMP1-TROYcd NF-kB luciferase reporter, 4 h;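 active = compounds whose plate-normalised and pattern-corrected inhibition of the luciferase reporter signal at the single screening dose is 50% or more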
# HIF-2a inh: inhibitors of HIF-2a. 786-0 RCC cells HIF-2a reporter, luciferase luminescence, overnight. inhibition, % at 18.8 µM. 360,000 compounds, 0.72% hits. AID 624352;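 active = inhibition of the luminescence signal of 40% or more relative to plate controls, in a single-dose primary screen at 18.75 µM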
# Hits are given with their value; n = inactive; x = no result given. Most compounds without a hit are left out; they make up all but 4% or so of the library.
SMILES,Peg3 promoter,TWEAK-Fn14 inh,CF NFkB inh,KKLEB cytotox,TROY NFkB inh,HIF-2a inh
Clc1ccc(C(c2nnnn2C2CCCC2)N2CCN(c3nc4ccccc4s3)CC2)cc1 (configuration not stated),n,74,n,n,59,n
Cc1ccc(C(=O)CCS(=O)(=O)c2ccc(Br)cc2)cc1,n,n,n,n,n,n
O=C(CCCN1C(=O)/C(=C/c2cccc(Br)c2)SC1=S)Nc1ccccn1,62,n,n,n,n,66
COC(=O)N1C(=O)[C@](c2ccc(Cl)cc2)(C(C)C)N1C(=O)OC,n,n,66,n,n,n
O=C1/C(=C\c2cccnc2)CCc2ccccc21,n,92,n,n,x,n
O=C(/C=C/Sc1ccc(C(F)(F)F)cn1)c1ccccc1,96.1,60.1,n,n,n,n
CN=c1sc(C(=O)Nc2ccccc2)c(C)n1C,n,n,n,n,n,n
CC(=O)c1ccc(NC(=O)CN2CCOCC2)cc1,n,110,n,n,n,n
CCc1c(C)c2ccc(OCC(=O)OC)cc2oc1=O,n,n,n,n,n,n
COC(=O)c1cc(S(=O)(=O)Nc2cccc(OC)c2)cn1C,51.8,n,n,n,n,n
CCCCN(C(=O)CCCc1nc2ccccc2s1)c1c(N)n(CCCC)c(=O)[nH]c1=O,n,n,n,n,n,n
Cc1cc2c(cc1C)CSC(c1ccc(O)cc1)SC2,n,55,n,n,n,n
COc1cc(C(=O)Nc2ccc3c(c2)nc(C)n3C)cc(OC)c1OC,n,n,n,n,n,n
Cc1nn(CCc2n[nH]c(=S)n2-c2ccc(F)c(Cl)c2)c(C)c1[N+](=O)[O-],n,n,n,n,n,n
Cc1ccc(NS(=O)(=O)c2ccc3c(c2)C(=O)c2ccccc2C3=O)c(C)c1,n,n,n,n,n,n
O=S(=O)(c1cccc(NC(=S)N2CCN(c3cccc(Cl)c3)CC2)c1)C(F)F,n,83,n,n,n,n
COc1ccccc1-c1cc2nc(-c3ccccc3)cc(N3CCN(C(=O)c4ccco4)CC3)n2n1,73.5,97.6,n,n,70.0,n
Cc1ccn(CC(=O)N2CCCC(N3CCN(c4ccc(F)cc4)CC3)C2)n1 (configuration not stated),n,n,n,n,n,n
S=C(Nc1ccc(Br)cc1Cl)N1CCCC1,n,n,n,n,n,n
CSc1cc(-c2ccc(Cl)cc2)n(Cc2ccccc2)c(=O)c1C#N,54.2,n,69.9,-53.5,n,n
O=C(O)C1CCCCC1C(=O)Nc1ccc2c(c1)OCCO2 (configuration not stated),n,83,n,n,69,n
COc1ccc(NC(=O)c2cc(-c3ccc(F)cc3OC(C)C)n[nH]2)cn1,n,n,n,n,n,n
CN(C)c1ncc(S(=O)(=O)c2ccc(Cl)cc2)c(-c2ccccc2)n1,n,n,n,n,n,n
Cn1cc(/C=C2/SC(=O)N(CC(=O)Nc3ccc4c(c3)OCO4)C2=O)c2ccccc21,n,n,58,-66,n,n
CCN(C[C@H]1N[C@@](Cc2ccccc2)(C(=O)OC)[C@H]2C(=O)N(Cc3ccccc3)C(=O)[C@@H]12)S(=O)(=O)c1ccc(-c2ccccc2)cc1,n,n,n,n,n,n
SMILES,Peg3 promoter,TWEAK-Fn14 inh,CF NFkB inh,KKLEB cytotox,TROY NFkB inh,HIF-2a inh
COC(=O)c1ccc(NC(=S)NNC(=O)CC(C)C)cc1,n,n,n,n,n,n
CCOC(=O)C1(CCOc2ccccc2)CCN(Cc2cccc(OCCO)c2)CC1,n,n,n,n,51,n
CCN(CC)S(=O)(=O)c1ccc(C(=O)/C=C/c2ccc(-c3ccc([N+](=O)[O-])cc3)o2)cc1,n,n,n,n,n,n
COc1cc(C2C3=C(Nc4ncnn42)c2ccccc2CC3)cc(OC)c1OC (configuration not stated),n,n,n,-52,n,n
CCOC(=O)c1ccc(N2N=C(C)/C(=C/C=C/c3ccco3)C2=O)cc1,n,n,n,n,n,n
COc1cc(CN2CCCC(CO)(Cc3ccccc3F)C2)ccc1O (configuration not stated),n,n,n,n,n,n
COc1ccccc1[C@@H]1C(c2cccc(C)c2)=NN(c2ccc(Br)cc2)[C@H]1C(=O)N1CCOC1=O,n,n,n,n,n,n
CCc1ccc(N2CC(C(=O)Nc3ccc4c(c3)OCCO4)CC2=O)cc1 (configuration not stated),n,51,n,n,55,n
